# Screening results from PubChem BioAssay.
# Jurkat NFkB inh: inhibitors of the PMA/ionomycin-induced NF-kB reporter in Jurkat cells | PMA/ionomycin-induced NF-kB luciferase reporter, luminescence | inhibition, % at 4 µM | 0.53% of 330,000 active | AID 435003; in the data active = inhibition above about 50%
# Mdm2 MdmX PPI: disrupts the human Mdm2-MdmX interaction | SaOS-2 split-luciferase Mdm2/MdmX complementation, luminescence | O15151+Q00987 | 3% of 330,000 active | AID 485346 | inhibition, % at 8 µM;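 active = inhibition of at least 50% at 8 µM in the primary screen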
# Gli-Sufu block: blocks Gli-Sufu signaling in a luciferase reporter | Sufu-KO-LIGHT fibroblasts, Gli luciferase reporter luminescence | inhibition, % at 5 µM | 0.74% of 340,000 active | AID 588413;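 active = inhibition above about 55%, limit read from the data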;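 also: 0% = DMSO-treated cells and 100% = wells with medium but no cells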
# Shn3 inh set2: Schnurri-3 reporter inhibition in Clone20 osteoblasts; Clone20 osteoblast Shn3 3'UTR firefly luciferase, 24 h; inhibition, % at 12.5 µM; 0.52% of 360,000 active;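 active = mean inhibition of at least 75% with every replicate also reaching 75%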;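 also: 0% = median of neutral control wells and 100% = pilot-screen positive control compound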
# 697 NFkB inh: lowers PMA/ionomycin-induced NF-kB signal in 697 B cells. 697 B-cell NF-kB luciferase reporter, 16 h. inhibition, % at 4 µM. 0.33% of 330,000 active; in the data active = inhibition above about 35%
# Gli-Sufu confirm: Gli-SUFU antagonism confirmation, single concentration | shares compounds with Gli-Sufu block | Sufu-KO-LIGHT cells, Gli luciferase reporter, luminescence | inhibition, % at 5 µM | 40% of 2,500 active | AID 602428;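 active = mean inhibition at 5 µM reaching about 45%, limit read from the data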;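 also: plate controls were DMSO-treated cells for no effect and wells lacking cells for full effect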
# SufuKO cytotox: counter-screen for Gli-SUFU antagonists: cytotoxicity. shares compounds with Gli-Sufu block. Sufu-KO-LIGHT cells cytotoxicity, ATP luminescence. cytotoxicity, % at 5 µM. 32% of 2,500 active. AID 651994;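 active = mean cytotoxicity at 5 µM above about 25%, limit read from the data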;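 also: cells exposed to compound overnight for roughly 16 to 18 hours; plate controls were DMSO wells with cells for no effect and medium without cells for full effect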
# Wnt3a cs: counter-screen for Gli-SUFU antagonists: Wnt3a reporter inhibition; shares compounds with Gli-Sufu block; Wnt-LIGHT cells, Wnt3a-driven luciferase reporter, luminescence; inhibition, % at 6.25 µM; 20% of 2,500 active;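 active = mean inhibition above about 25%, limit read from the data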
# An asterisk follows results filed as active; nt = no result given. The list is not random: actives were taken first. Their share in the collection is about 3.8%.
SMILES,Jurkat NFkB inh,Mdm2 MdmX PPI,Gli-Sufu block,Shn3 inh set2,697 NFkB inh,Gli-Sufu confirm,SufuKO cytotox,Wnt3a cs
CCCCNC(=O)C1CCN(S(=O)(=O)c2ccc3c(c2)CC(C)N3C(=O)C2CC2)CC1 (stereo not given),-9,20,94*,-5,10,16,6,-16
CCc1cccc(CC)c1NC(=S)/C(=C(\[O-])c1ccc(Cl)s1)[n+]1ccccc1,-1,9,53,24,7,25,18,-4
C=CCn1c(SCc2c(C)noc2C)nc2cc(C(=O)O)ccc2c1=O,8,22,0,9,2,nt,nt,nt
CCc1c(O)nc(SCC(=O)Nc2ccccc2)n(-c2ccccc2C)c1=O,nt,nt,nt,-20,nt,nt,nt,nt
O=C(Cc1c(F)cccc1Cl)Nc1ccc(S(=O)(=O)NCC2CCCO2)cc1 (stereo not given),-6,4,-5,-11,14,nt,nt,nt
Cc1ccc(OCC(=O)NCc2ccc3c(c2)OCO3)c([N+](=O)[O-])n1,8,-22,-8,-4,7,nt,nt,nt
FC(F)(F)c1ccc(N2CCN(c3cc(-c4ccccc4)nc4ncnn34)CC2)nc1,20,45,57*,69,-10,49*,10,-64
O=C(COC(=O)c1cnccn1)c1cccc([N+](=O)[O-])c1,15,7,50,6,8,19,16,0
O=C(c1ccccc1)c1ccc2ccccc2c1,nt,nt,-36,-19,nt,nt,nt,nt
COc1ccccc1N(C)S(=O)(=O)c1ccc(C(=O)NCc2ccccc2CN2CCCC2)cc1,nt,nt,52,27,nt,34,17,-34
CCC(C)OC(=O)C[N+](C)(C)CCOC1CC2CCC1(C)C2(C)C (stereo not given),-1,21,73*,63,-9,71*,36*,9
O=C1c2ccccc2NC(c2ccc(-c3ccc(F)cc3)o2)N1O (stereo not given),-91,32,-47,-109,-110,nt,nt,nt
Cc1cc(C(=O)CSc2nnnn2C)c(C)n1CCc1ccc(F)cc1,-12,20,1,-6,5,nt,nt,nt
Cc1nnc(NC(=O)c2oc3ccccc3c2C)s1,-32,-47,-71,-100,-106,nt,nt,nt
COc1ccccc1CCNC(=O)CNC(=O)c1ccc2ccccc2c1,1,-38,57*,1,-12,9,9,-27
Cc1ccccc1S(=O)(=O)Cc1ccc(C(=O)N2CC(C)CC(C)C2)o1 (stereo not given),0,-2,1,8,0,nt,nt,nt
S=C(Nc1ccc2nc(-c3ccccn3)c(-c3ccccn3)nc2c1)N1CCCCC1,6,11,54,-1,14,31,11,3
c1ccc(C[n+]2cccc(-c3ccccc3)c2)cc1,26,21,57*,-6,-7,57*,15,10
COc1ccc(S(=O)(=O)NC2CCCCCC2)cc1C(N)=O,6,26,63*,16,-3,7,25,-50
COc1ccc(C(=O)N/N=C(\c2ccccc2)c2ccccn2)cc1,nt,nt,74*,87*,nt,51*,10,38*
CC(=O)/C(N=Nc1ccc(C(=O)O)cc1[N+](=O)[O-])=C(\C)O,6,6,80*,13,5,8,5,-14
COc1ccc(C(=O)N2CCN(c3cccc(Cl)c3)CC2)c(OC)c1,32,43,12,-5,3,nt,nt,nt
COc1cccc(C(=O)OCC(=O)NC23CC4CC(CC(C4)C2)C3)c1,8,18,7,-2,33,nt,nt,nt
COc1ccccc1CNC(=O)[C@H](C)N1C(=O)N2CCc3c([nH]c4ccccc34)[C@@]2(C)C1=O,11,28,66*,50,2,34,5,2
CC(C)C(=O)NC(c1ccc([N+](=O)[O-])cc1)c1c(O)ccc2ccccc12 (stereo not given),-5,34,-1,-18,3,nt,nt,nt
SMILES,Jurkat NFkB inh,Mdm2 MdmX PPI,Gli-Sufu block,Shn3 inh set2,697 NFkB inh,Gli-Sufu confirm,SufuKO cytotox,Wnt3a cs
Fc1ccc2[nH]c3c(NCc4ccccc4)ncnc3c2c1,9,46,60*,84,22,68*,12,34*
Nc1ncnc2c1ncn2[C@@H]1O[C@H](CCC(=O)NCc2ccccc2)[C@@H](O)[C@H]1O,nt,nt,nt,6,nt,nt,nt,nt
CC1CCN(c2cc(N3CCOCC3)c([N+](=O)[O-])cc2F)CC1,-5,-2,7,-5,-6,nt,nt,nt
O=C(NCc1ccccc1)C1CC2CCCC(C1)C2=O (stereo not given),6,4,94*,5,10,14,18,-12
Cc1ccccc1NS(=O)(=O)c1ccc(C(=O)N2CCN(S(=O)(=O)c3ccccc3)CC2)cc1,11,-4,26,27,5,nt,nt,nt
COc1ccc(OCC(=O)N2CCN(S(=O)(=O)c3ccc4c(c3)OCCO4)CC2)cc1,nt,nt,nt,19,nt,nt,nt,nt
O=C1CCCN1CN1CCCCC1,-3,9,99*,-6,-15,13,22,-14
CC(OC(=O)/C=C/c1ccco1)C(=O)Nc1cccc([N+](=O)[O-])c1 (stereo not given),1,28,-4,25,-4,nt,nt,nt
O=C(Nc1ccc2c(c1)OCCO2)c1cnn(-c2ccccc2)n1,-61,-156,-16,-56,-6,nt,nt,nt
Cc1cccc(CN2CCN(C(=O)c3cccc4ccccc34)CC2)c1,-7,4,-26,2,3,nt,nt,nt
Cc1cccc(NC(=O)C2CCCN(C(=O)Nc3ccccc3)C2)c1C (stereo not given),-6,-2,58*,5,10,4,24,-17
CC(C)C[C@H]1CN=C(N(C)C)N1CCCCc1ccccc1,23,47,61*,68,-36,62*,24,23
CC1CCC(NC(=O)c2cccc(S(=O)(=O)N3CCN(c4ccccc4)CC3)c2)CC1 (stereo not given),13,23,50,77,-2,47*,25,-30
CCCCOc1ccc2ccccc2c1C=O,-31,-9,-31,-31,-60,nt,nt,nt
CC(C)C(C)(C#N)NC(=O)CSc1nnc(-c2ccncc2)n1Cc1ccccc1 (stereo not given),-2,-1,95*,0,-20,22,7,-12
CCC(C)(C)NC(=O)c1ccc(Sc2nncn2C)c([N+](=O)[O-])c1,-2,8,-22,9,1,nt,nt,nt
CN(C)S(=O)(=O)c1ccc2nnn(O)c2c1,-1,36,59*,-4,13,15,2,19
NS(=O)(=O)c1ccc(CCNC(=O)c2ccc(NC3=NC4CS(=O)(=O)CC4S3)cc2)cc1 (stereo not given),9,-6,0,27,11,nt,nt,nt
C#CCOCCOCCOCCNc1nc(N2CCN(C(=O)CCCCCCCCCCNC(=O)[C@@H](CCSC)n3cc(CCO)nn3)CC2)nc(N2CCN(C(=O)CCCCCCCCCCNC(=O)[C@H]([C@@H](C)CC)n3cc(CCCCN=C(N)N)nn3)CC2)n1,4,5,7,46,-7,nt,nt,nt
